Laboratory results taken from ChEMBL document CHEMBL1961873, “Compounds: GSK PKIS; Assays: Nanosyn kinase panel” (2012).

Target: Fibroblast growth factor receptor 4 (Homo sapiens) (UniProt P22455)
Conditions: at 1 µM
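Note: reported figure is the averaged percent inhibition of FGFR4, from the GSK PKIS kinase screening panel.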

Fibroblast growth factor receptor 4 (Homo sapiens), sequence (P22455 22-802 limits assumed): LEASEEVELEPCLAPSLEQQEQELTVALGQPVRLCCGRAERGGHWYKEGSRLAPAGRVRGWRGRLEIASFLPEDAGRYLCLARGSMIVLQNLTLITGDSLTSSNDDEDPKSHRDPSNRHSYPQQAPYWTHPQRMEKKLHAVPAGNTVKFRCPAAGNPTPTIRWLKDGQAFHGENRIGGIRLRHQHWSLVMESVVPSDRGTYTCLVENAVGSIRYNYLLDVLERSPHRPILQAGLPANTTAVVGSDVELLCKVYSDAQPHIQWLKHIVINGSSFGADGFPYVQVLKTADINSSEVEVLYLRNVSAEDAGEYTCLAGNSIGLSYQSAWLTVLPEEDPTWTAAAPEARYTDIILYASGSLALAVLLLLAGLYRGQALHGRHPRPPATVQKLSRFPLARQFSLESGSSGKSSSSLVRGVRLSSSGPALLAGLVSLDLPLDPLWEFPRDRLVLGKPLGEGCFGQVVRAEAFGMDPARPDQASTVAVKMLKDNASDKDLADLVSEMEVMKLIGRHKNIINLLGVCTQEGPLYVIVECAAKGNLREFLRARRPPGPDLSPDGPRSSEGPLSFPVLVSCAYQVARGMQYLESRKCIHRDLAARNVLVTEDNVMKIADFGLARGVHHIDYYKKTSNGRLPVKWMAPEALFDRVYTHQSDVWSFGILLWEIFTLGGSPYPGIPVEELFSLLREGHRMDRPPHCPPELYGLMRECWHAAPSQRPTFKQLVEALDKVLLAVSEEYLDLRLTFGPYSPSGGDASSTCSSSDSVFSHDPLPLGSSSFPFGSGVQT

Question: How did the inhibition turn out when `Nc1nccc(-c2c(-c3ccc(F)cc3)ncn2CCCN2CCOCC2)n1` was run?
Answer: -1.03%

Question: `NS(=O)(=O)c1ccc(Nc2cc(-c3cccc(O)c3)n[nH]2)cc1` was tested. Which inhibition did it give?
Answer: 4.03%

Question: Which inhibition does the source give for `C[C@@H](Oc1cc(-n2cnc3ccc(OC[C@@H](O)CO)cc32)sc1C(N)=O)c1ccccc1Cl` here?
Answer: 0.23%

Question: How did the inhibition turn out when `CN1CCN(C(=O)c2ccc(NC(=O)Nc3ccc(N(C)c4ccnc(Nc5ccc(CS(C)(=O)=O)cc5)n4)cc3)cc2)CC1` was run?
Answer: 3.43%

Question: Which inhibition does the source give for `Nc1nccc(-c2c(-c3ccc(F)cc3)nn3cc(C(F)(F)F)ccc23)n1` here?
Answer: 0.14%

Question: For `COc1cccc(-n2nc(C)c3c(N/N=C(\C)c4ccncc4)ncnc32)c1`, which inhibition is on record?
Answer: -0.8%

Question: `CN(C)c1cc2c(Nc3ccc4c(cnn4Cc4ccccc4)c3)ncnc2cn1` was tested. Which inhibition did it give?
Answer: 7.89%

Question: How did the inhibition turn out when `CC(C)c1ccc2c(c1)NC(=O)/C2=N/Nc1ccc(S(N)(=O)=O)cc1` was run?
Answer: -0.36%

Question: How did the inhibition turn out when `COc1cc(Nc2nccc(-c3cnn4ncccc34)n2)cc(OC)c1` was run?
Answer: 0.03%

Question: Which inhibition does the source give for `NS(=O)(=O)c1cccc(-c2cc3ccncc3cc2OCc2ccccc2)c1` here?
Answer: 3.21%

Question: How did the inhibition turn out when `CCS(=O)(=O)c1ccc(OC)c(Nc2nccc(N(C)c3ccc4c(C)n[nH]c4c3)n2)c1` was run?
Answer: 11.3%

Question: Which inhibition does the source give for `NS(=O)(=O)c1ccc(N/N=C2\C(=O)Nc3ccc(Cl)cc32)cc1` here?
Answer: 0.91%

Question: Which inhibition does the source give for `OCc1ccc(-c2nc(-c3ccccn3)c(-c3ccc4c(c3)OCO4)[nH]2)cc1` here?
Answer: 4.36%

Question: Which inhibition does the source give for `NC(=O)c1cccc(Nc2nccc(Nc3cccc(F)c3)n2)c1` here?
Answer: 1.79%

Question: For `ON=C1CCc2cc(-c3nc(C4CCNCC4)[nH]c3-c3ccncc3)ccc21`, which inhibition is on record?
Answer: 1.91%

Question: For `CN(C)C(=O)O[C@H]1CN[C@H](C#Cc2cc3ncnc(Nc4ccc(OCc5cccc(F)c5)c(Cl)c4)c3s2)C1`, which inhibition is on record?
Answer: 1.39%
